In PubChem BioAssay AID504408 (Broad Institute, 2011) one finds activation data, which are given here for 62 compounds.

Molecules are shown by their SMILES. Screen size: about 300,000 compounds; about 5,200 (1.7%) were called active. Only a selection was taken, and actives are over-represented in it overall. Unmarked numbers belong to inactive results.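 How the source made its calls: active means mean replicate activation of at least 50% with a set share of replicates each reaching 50%; inconclusive means only one of those two conditions met; inactive means mean below 50% and too few replicates reaching it.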

The experiment can be described thus: HSF-1 activators, primary screen, NIH3T3-HGL cells, MG132 stress, luminescence, single point (AID 504408).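 Further: 0% = median of the neutral control wells and 100% = twice that signal.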 The note with it: NIH3T3-HGL HSF-1 luciferase reporter, MG132, 8 h; at 9 µM; active compounds read high; 100% = twice DMSO control signal. A general note: In a reporter assay the amount or activity of a reporter protein is the signal.
Regarding `Cc1csc(NC(=O)c2ccc(C)s2)n1`, the activation is -3.76%. With `CCOc1cc(C(C(=O)NCC2CCCO2)N(C(=O)Cn2nnc3ccccc32)c2cccc(OC)c2)ccc1O` (configuration not stated) the figure was -1.11%; with `COc1ccc(-c2c(C#Cc3ccccc3)c3ccccc3n2C)cc1`, 64.2% (active); with `c1ccc(-n2ncc3c(N4CCCC4)ncnc32)cc1`, 41.2%. With `Cc1ccc(C)c(C(C)NC(=O)C2CCCO2)c1` (configuration not stated) the figure was 2.29%. With `COc1ccc2c(c1)CCc1c(C(=O)N3CCCC3)noc1-2` the figure was 54.9% (active); with `O=C(NNC(=O)c1cc2c(s1)CCCC2)c1ccccc1`, 5.42%.

In the case of `O=C(Cc1ccc(-c2ccccc2)cc1)NC(c1ccccc1)c1ccccc1`, the activation was 0.938%. As for `O=C(CCNC(=O)c1ccc(Br)cc1)Nc1cccc(S(=O)(=O)N2CCCCC2)c1`, the activation was 23.3%. With `CCOC(=O)C1=C(c2ccccc2)NC(=O)NC1c1cc(OC)c(OC)cc1OC` (configuration not stated) the figure was -12.4%; with `CCCCn1c(N)c(N(CCOC)C(=O)c2cccc(S(=O)(=O)N(C)c3ccccc3)c2)c(=O)[nH]c1=O`, 0.234%. The result for `O=C(/C=C/c1ccc(Cl)cc1)Nc1ccc(Br)cn1` reads 6.81%; that for `CCOC(=O)C1=C(CN2CCc3ccccc32)NC(=O)NC1c1ccc(Cl)cc1` (configuration not stated), 58.6% (active).

On to `Cc1ccccc1Nc1nnc(C)c(=O)[nH]1`, for which the activation was 54.6% (active). With `CC[C@@]12C(=O)N(c3ccccc3)C(=O)N1[C@H](c1ccc(Br)cc1)[C@@H]1C(=O)N(C(C)(C)C)C(=O)[C@@H]12` the figure was -15%; with `Cc1ccc(NC(=S)NCc2ccccc2Cl)c(C)c1`, 5.6%. For `C#CCOc1ccccc1/C=C1/C(=O)ON=C1C`, the activation is -2.14%. With `CCOC(=O)N1CCN(C(=O)CNC(=O)Cc2ccc(Cl)cc2)CC1`, the activation was 9.04%. With `CCN(CC(=O)NCc1cccs1)C(=O)c1ccc(OC)c(S(=O)(=O)N2CCOCC2)c1` the figure was -5.75%; with `CCC(=O)Nc1ccc2nn(-c3ccc(F)cc3)nc2c1`, 63.6% (active); with `Cc1nc(-c2ccc(Cl)cc2)sc1C(=O)NN`, -2.26%.

Turning to `CCOc1ccc(/C=C/C(=O)OCC(=O)c2ccccc2OC)cc1OC`, the activation is 1.42%. With `Cc1cccc(C(C)C)c1NC(=O)COC(=O)C1CC(=O)N(Cc2ccccc2)C1` (configuration not stated), the activation is 4.94%. With `[O-][n+]1ccc(OCc2ccccc2)cc1` the figure was -6.48%.

With `C=CCOc1cccc(C2C(C(=O)c3ccc(C)o3)=C(O)C(=O)N2c2nnc(C)s2)c1` (configuration not stated), the activation is -4.03%.

`O=C(Nc1ccncc1)c1ccc([N+](=O)[O-])cc1Cl`: the activation was 23.1%. With `Cc1ccc(OC(=O)c2cc3ccccc3o2)cc1` the figure was 5.61%; with `N#Cc1c(N)n(CCOC(=O)c2ccc(Cl)cc2)c2nc3ccccc3nc12`, 26.8%; with `O=C1c2ccccc2C(=O)N1CCOc1ccc(F)cc1`, 43.4%. As for `COc1ccc(-c2csc(NC3OC(=O)c4ccccc43)n2)cc1` (configuration not stated), the activation is 20.2%.

Turning to `COc1ccccc1NC(=O)CCN1CCN(c2ccc(Cl)cc2)CC1`, the activation is 0.381%. The result for `CCCCN(C(=O)c1ccc(C)o1)c1c(N)n(CCCC)c(=O)[nH]c1=O` reads 12.2%; that for `O=C(NC1CCCC1)c1cc(-c2ccccc2)on1`, 61.2% (active).

Take `Cc1cc(C)c(S(=O)(=O)n2cc(C(C)C(N)C(=O)O)c3ccccc32)c(C)c1` (configuration not stated): the activation is 0.109%. The result for `CC(=O)c1c(C)[nH]c(C(=O)N2CCN(S(=O)(=O)c3ccc(F)c(F)c3)CC2)c1C` reads 0.878%; that for `S=c1[nH]c(-c2cccs2)cn1-c1ccccc1`, 33.3%; that for `CC(/C=N/NC(=O)c1cc(-c2ccc3ccccc3c2)n[nH]1)=C\c1ccco1`, 71.5% (active). With `O=C(Nc1ccc(Cl)cn1)Nc1cccs1`, the activation was 69.7% (active). The result for `CN(C)S(=O)(=O)c1ccc(N2CCCC2)c(C(=O)Nc2ccc(Br)cc2F)c1` reads 14.1%. For the compound `COc1ccccc1C(=O)NC(=O)COC(=O)C1CC1`, the activation is 16%. The result for `C/C(=N\Nc1nc2ccccc2[nH]1)c1cccs1` reads 106% (active); that for `O=C(COc1ccccc1)Nc1cc2c3c(c1)CC(=O)N3CCC2`, 5.75%. The result for `COc1cccc2sc(Nc3nc(C)c(C(C)=O)s3)nc12` reads -3.69%; that for `O=C(c1ccc(NS(=O)(=O)c2ccc3[nH]c(=O)[nH]c3c2)cc1)N1CCCCC1`, 12.7%. With `CCOc1ccc(NC(=O)CSc2nc3ccccc3c(=O)n2Cc2cccs2)cc1` the figure was -10.7%.

As to `CCC1Nc2ncnc(N3CCN(c4ccccc4)CC3)c2N(Cc2ccc(Cl)cc2)C1=O` (configuration not stated), the activation is 22.3%. Consider `O=C(Nc1cccnc1Cl)c1cc(-c2ccccc2O)on1`, for which the activation was 11.3%. On to `CCOc1ccc(CCNC(=O)COC(=O)c2c(OC)cccc2OC)cc1OCC`, for which the activation is -2.88%. The result for `O=C(/C(=C/c1cccc(Cl)c1)c1nc2ccccc2[nH]1)c1ccccc1` reads 199% (active). As to `COc1ccc(S(=O)(=O)NCC(c2ccco2)N2CCOCC2)cc1` (configuration not stated), the activation was -18.5%. Consider `O=C(NN1CCOCC1)c1cccc(F)c1`, for which the activation was 13.3%.

With `Cc1nn(-c2ccccc2)c(Cl)c1/C=N/NC(=O)c1nn(C)cc1[N+](=O)[O-]`, the activation is 125% (active). The result for `COCCn1c(SCC(=O)Nc2cc(Cl)ccc2OC)nc2c(c1=O)SC(C)C2` (configuration not stated) reads -0.138%; that for `Cc1ccc(O)c(CNc2nc3ccccc3n2C)c1`, 6.25%.

As for `COc1ccc(NC(=O)CCC(=O)N2CCN(S(=O)(=O)c3ccc(C)cc3)CC2)c(OC)c1`, the activation was -9.72%. The result for `O=C(c1cc(COc2c(F)cccc2F)on1)N1CCSCC1` reads 13.6%. In the case of `CCn1c2ccc(F)cc2c2nnc(SCCN3CCOCC3)nc21`, the activation is -5.84%. As for `O=C(O)CC1=C(Nc2ccccc2)C(=O)N(c2ccccc2)C1c1ccc(Cl)cc1` (configuration not stated), the activation was 65.5% (active). With `O=C(NCCCN1CCCC1=O)c1cccc(S(=O)(=O)NCc2ccccc2)c1` the figure was 18.7%. With `CCN1CCN(C(c2cccnc2)c2cc(Cl)c3cccnc3c2O)CC1` (configuration not stated) the figure was -83.7%. The result for `Cc1sc2ncnc(N3CCC(C(=O)Nc4nc5ccc(Cl)cc5s4)CC3)c2c1C` reads 8.18%. On to `CCC(=O)Nc1ccc2c(c1)nc(CCN1CCN(c3ccccn3)CC1)n2C`, for which the activation is 27.9%.
